Data published in PubChem BioAssay.
For some of these results: Potency and affinity values are given separately. Calls of active or inactive are those of the source. A call without a number means that no potency is given here. Unless noted, no cut-off is given here; in the data, nearly all actives have IC50 up to about 0.98 µM.

System: not listed separately
Assay: inhibition of 3D7 malaria parasite growth – strain 3D7 (AID 2306; call rule not given here)
Conditions: P. falciparum 3D7 erythrocytic growth, LDH absorbance, 72 h; at 2 µM; stronger effect = higher value

SMILES	growth inhibition
CN(C(=O)c1snnc1-c1ccccc1)C1CCN(CCCCCNC(=O)/C=C/c2ccc(Cl)c(Cl)c2)CC1	96% (active)
CC(C)N1CCN(C(CN2CCN(CCCOc3ccccc3-c3ccccc3)CC2)c2ccc(F)cc2)CC1 (stereo not drawn)	100% (active)
C=CCOC(=O)N1CCC(CNCc2cccc(-c3ccc(-c4nc5c(C)cccc5[nH]4)s3)c2)C1 (stereo not drawn)	101% (active)

Molecular target: Calcium-dependent protein kinase 1 (Plasmodium falciparum (isolate 3D7)) (UniProt P62344)
Assay: PfCDPK1 kinase inhibitors, biochemical, TCAMS library (AID 1159585);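 note: inhibitors leave more ATP so luminescence rises with inhibition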
Conditions: recombinant PfCDPK1, Kinase-Glo ATP depletion luminescence

Calcium-dependent protein kinase 1 (Plasmodium falciparum (isolate 3D7)), sequence (P62344 whole entry, looked up): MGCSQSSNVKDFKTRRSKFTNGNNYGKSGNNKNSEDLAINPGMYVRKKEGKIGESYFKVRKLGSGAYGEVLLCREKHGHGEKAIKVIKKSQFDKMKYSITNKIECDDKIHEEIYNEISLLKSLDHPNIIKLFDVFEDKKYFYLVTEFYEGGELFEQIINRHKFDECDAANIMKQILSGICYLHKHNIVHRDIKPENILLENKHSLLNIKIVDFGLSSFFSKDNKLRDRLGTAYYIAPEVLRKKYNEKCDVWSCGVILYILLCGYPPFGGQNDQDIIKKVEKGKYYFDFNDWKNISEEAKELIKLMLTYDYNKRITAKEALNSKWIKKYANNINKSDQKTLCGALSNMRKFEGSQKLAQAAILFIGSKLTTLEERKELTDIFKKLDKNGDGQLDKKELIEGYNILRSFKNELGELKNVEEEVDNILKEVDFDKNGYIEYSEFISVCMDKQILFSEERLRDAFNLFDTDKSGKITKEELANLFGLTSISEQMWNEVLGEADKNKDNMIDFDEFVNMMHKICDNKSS

SMILES	outcome
Clc1ccc(-c2cc3c(NCc4ccncc4)nccc3s2)cc1	inactive
CCN(CC)CCN(Cc1ccc(-c2ccc(C(F)(F)F)cc2)cc1)C(=O)Cn1c(SCc2ccc(F)cc2)cc(=O)c2ccccc21	inactive
O=C(Nc1ccccc1)N(Cc1ccccc1-c1cccc(CNCCc2ccccc2)c1)C1CCN(Cc2ccccc2)CC1	inactive
Cc1ccccc1N1CCN(c2ccc(C(=O)Nc3ccccc3)cc2)CC1	inactive
CN1CCN(CCCN(Cc2cccc(-c3ccc(CNCc4ccc5c(c4)OCO5)cc3)c2)C(=O)CCC2CCCC2)CC1	inactive
Fc1ccc2nc(-c3cccc(-c4ccc(CNCc5ccccc5)cc4)c3)[nH]c2c1	inactive
COc1cc(Cl)c(C)cc1N(Cc1ccccc1-c1ccccc1)S(=O)(=O)c1ccc(C(F)(F)F)cc1	inactive
COc1cc(NCC(C)CNCc2cn(Cc3ccccc3)c3ccccc23)nc2ccccc12 (stereo not drawn)	inactive
O=S(=O)(c1cccc(Br)c1)N1CCCCC(c2ccc(C(F)(F)F)cc2)=N1	inactive
COCc1nc(N)nc(N)c1-c1ccc(Cl)c(Cl)c1	inactive
O=C(NCCCCN1CCC(c2ccc3c(c2OCC2CC2)CCCC3)CC1)c1ccc(NC(=O)c2ccc(Cl)cc2)cc1	inactive
Cc1ccc(-c2nnc3c4ccccc4c(C)nn23)cc1S(=O)(=O)N1CCN(CCO)CC1	inactive
COc1ccc(Nc2nccc(N3CCC(NC(=O)Nc4cc(C)ccc4C)C3)n2)cc1 (stereo not drawn)	inactive
O=c1ccc2ncc(Cl)c3c2n1CC3CN1CCC(NCc2cc3c(cn2)OCCO3)CC1 (stereo not drawn)	inactive
CC(=O)c1sc(Cc2nc3ccccc3s2)nc1C	inactive
CCN1CCN(c2ccc(Nc3ccnc4ccc(Br)cc34)cc2)CC1	inactive
O=C(NCC1Cc2cc(Oc3ccccc3)ccc2O1)c1ccc([N+](=O)[O-])o1 (stereo not drawn)	inactive
CCN(CC)CCN(Cc1ccc(-c2ccc(C(F)(F)F)cc2)cc1)C(=O)c1ccc(-c2ccc(NC(=O)OC)cc2C)cc1	inactive
COc1ccc(CNCCc2cccs2)cc1-c1cccc(S(=O)(=O)NCCN2CCCC2)c1	inactive
O=C(Nc1ccc(-c2cccc(-c3nc4ccc(C(F)(F)F)cc4[nH]3)c2)cc1)Nc1ccc(Cl)c(Cl)c1	inactive

SMILES	outcome
CCN(CC)CCN(Cc1ccc(-c2ccc(C(F)(F)F)cc2)cc1)C(=O)Cn1c(CCC2CCCCC2)nc(=O)c2ccccc21	inactive
CC(Oc1ccc(NC(=O)c2cccs2)cc1)C(=O)c1ccc(Cl)cc1 (stereo not drawn)	inactive
CC(=O)Nc1ccc(C(=O)Nc2ccc(-c3cccc(-c4nc5c(C)cccc5[nH]4)c3)cc2)cn1	inactive
COc1ccc(-c2ccc(CNC(=O)c3ccc(C#N)cc3)c(F)c2)cc1CN1CCCN(C)CC1	inactive
CC1CN(C(=O)c2sc3ccccc3c2Cl)CC(C)O1 (stereo not drawn)	inactive
COc1ccc2nccc([C@@H](O)CN3CCC(NCc4ccc(OC)c(NC(C)=O)c4)CC3)c2c1	inactive
COc1ccc(Nc2nc(C)cc(NC3CCCC3)n2)cc1	inactive
COc1cc2nc(NCCc3ccccc3)nc(NCc3cc(C)no3)c2cc1OC	inactive
c1ccc2c(C3CCN(CCCCOc4ccc5c(c4)CCN(C4CCC4)CC5)CC3)c[nH]c2c1	inactive
Cc1cc(N[C@@H](Cc2ccccc2)C(=O)NCCCOC(C)C)nc(NCC2CCCCC2)n1	inactive
COc1ccc(C(=O)CCC(=O)N(Cc2ccc(-c3ccc(CNCc4cccnc4)cn3)cc2)C2CCN(Cc3ccccc3)CC2)cc1F	inactive
O=[N+]([O-])c1cc2c(cc1C=NNc1nc(Nc3ccccc3)nc(Nc3ccccc3)n1)OCO2	inactive
Cc1cccc2[nH]c(-c3cccc(-c4cccc(CN5CCN(c6ccncc6)CC5)c4)c3)nc12	inactive
CC(C)CCn1c(Sc2ccc(C#N)c([N+](=O)[O-])c2)nnc1-c1cccc(Cl)c1	inactive
O=C(Nc1ccc(-c2cccc(-c3nc4ccccc4[nH]3)c2)cc1)Nc1ccc(Cl)c(Cl)c1	inactive
O=C(/C=C/c1ccc(Cl)c(Cl)c1)NCCCCCCN1CCCN(C(=O)Nc2ccc(C(F)(F)F)cc2)CC1	inactive
O=C(N[C@@H](Cc1ccccc1)C(=O)NC1CCCc2ccccc21)c1ccc(O)c(-c2ccc(Cl)c(Cl)c2)c1 (stereo partly drawn)	inactive
CN(C(=O)c1snnc1-c1ccccc1)C1CCN(CCCCCNC(=O)/C=C/c2ccc(Cl)c(Cl)c2)CC1	inactive
CC(C)N1CCN(C(CN2CCN(CCCOc3ccccc3-c3ccccc3)CC2)c2ccc(F)cc2)CC1 (stereo not drawn)	inactive
C=CCOC(=O)N1CCC(CNCc2cccc(-c3ccc(-c4nc5c(C)cccc5[nH]4)s3)c2)C1 (stereo not drawn)	inactive
